Measurements published in PubChem BioAssay AID686970 (National Center for Advancing Translational Sciences (NCATS), 2013).
The whole screen tested about 360,000 compounds, of which about 6,000 (1.7%) were called active. Where a call stands in place of a potency, no number is given. About 8% were inconclusive and are not listed. Calls follow the shape of the dose curve; as a rule, active = well fitted cell-killing curve with a large enough effect; inconclusive = small, poorly fitted or top-dose-only effect, or effect the other way; inactive = flat fitted curve, though single readings scatter. Many of the other results were omitted from the sample, so actives are more common in it than they were.

experiment: qHTS for induction of synthetic lethality in tumor cells producing 2HG: qHTS for the HT-1080-NT fibrosarcoma cell line; details: HT-1080-NT fibrosarcoma viability, CellTiter-Glo ATP luminescence, 48 h; series mostly up to 46.1 µM; also: nearly all actives have a fitted effect of over 55% in size
Text: Unbiased genomic sequencing for 22 glioma genomes found recurrent mutation of IDH1 on chromosome 2q33, a gene encoding the cytosolic isoform of IDH1 associated with the tricarboxylic acid cycle (TCA) that catalyzes the oxidative decarboxylation of isocitrate, yielding alpha-ketoglutarate and CO2 via NADP+ to NADPH conversion. Subsequent studies confirmed the recurrent IDH mutations in up to 70% of secondary gliomas and in 10% of AML cases. In addition, the somatic mutation of cancer-associated IDH1 is a point mutation resulting in various amino-acid substituents at Arginine132 (IDH1 R132), a key residue found in the enzyme's active site that when mutated, results in the loss-of-function in metabolizing isocitrate but confers a gain-of-function to produce the oncometabolite 2-hydroxyglutarate (2HG). This in effect defines IDH1 as an oncogene and provides an extraordinary opportunity to discover chemical probes against mutant IDH1 that may translate into much needed new therapies for glioma and AML patients.
This assay aims to perform a synthetic lethal screen for chemical probes specific for 2HG-producing tumor cells using matched paired cell lines (1) HT-1080-NT fibrosarcoma cell line that overproduces 2HG and (2) HT-1080-IDH1KD cell line which has IDH1 expression knocked-down. Desirable compounds are toxic to the NT fibrosarcoma cells but not to the IDH1KD cell line. The data in this AID corresponds to the results of the qHTS against the HT-1080-NT fibrosarcoma cell line.
[1] Dang L, Jin S, Su SM. IDH mutations in glioma and acute myeloid leukemia. Trends of Mol Med. 2010; 16(9): 387-97.
[2] Dang L et al. Cancer-associated IDH1 mutations produce 2-hydroxyglutarate. Nature. 2010; 465(7300):966.
NIH Molecular Libraries Probe Production Centers Network [MLPCN]
NIH Chemical Genomics Center [NCGC]
Assay Submitter (PI): Lenny Dang Ph.D., Agios Pharmaceuticals
Suspensions of trypsinized HT-1080-NT cells were dispensed into white, tissue culture-treated, solid 1536-well plates at 5uL/well (750 cells/well final concentration) in RPMI medium supplemented with 5% FBS. Plates were incubated at 37 degrees C for 2 hours, after which 23 nL of compounds or DMSO were delivered to each well using a pin tool. Plates were then incubated at 37 degrees C for an additional 48 hours. CellTiter-Glo viability reagent (Promega) was dispensed into wells (2.5uL/well) and incubated at room temperature for 10 minutes. The plates were measured on a PerkinElmer ViewLux plate reader for luminescent signal (clear filter, 1 sec exp). DMSO-treated control wells and media-only (no cells) control wells were used to normalize %Activity of identified toxic compounds; DMSO-treated wells corresponded to 0%Activity (100% viability), while media-only controls were used to normalize 100%Activity (0% viability).
Concentration-response curves were fitted to the signals arising from the resulting luminescence. The concentration-effect curves were then classified based on curve quality (r2), response magnitude and degree of measured activity, and compounds were subsequently categorized based on their curve class.
Potency is read from the fitted curve at half-maximal effect.

SMILES | Potency
CC(C)CCC(=O)Nc1cc(S(=O)(=O)N2CCOCC2)ccc1N1CCCC1 | inactive
C[C@H](CO)N1C[C@H](C)[C@H](CN(C)C(=O)c2ccncc2)OCc2ccccc2-c2c(n(C)c3ccccc23)C1=O | inactive
COc1ccc2sc(-c3ccc(S(C)(=O)=O)cc3)c(-c3ccc(C(N)=O)cc3)c2c1 | inactive
CCc1ccc(OCC2c3cc(OC)c(OC)cc3CCN2C(C)=O)cc1 (stereo unspecified) | 16.4 µM (active)
CC1=C(C(=O)N2CCOCC2)CC(CC(=O)NCc2cccc3ccccc23)C(=O)N1CCC1=CCCCC1 (stereo unspecified) | inactive
CN(c1ccccc1)S(=O)(=O)c1cc(C(=O)Nc2nc3ccccc3[nH]2)ccc1Cl | inactive
OC[C@@H]1CN(Cc2ccc(Cl)cc2)C[C@H](n2cnc3c(NCc4ccncc4)ncnc32)O1 | inactive
CN1OC[C@@H]2CN(S(=O)(=O)c3cccc(C(F)(F)F)c3)[C@H](c3ccc(-c4cc5ccccc5o4)cc3)C[C@@H]21 | inactive
O=C(NCCc1cccc(F)c1)C1CC(O)CN1C(=O)Nc1ccccc1 (stereo unspecified) | inactive
Cc1cccc(NC(=O)C(C)SCc2ccccc2)c1 (stereo unspecified) | inactive
Cc1cccc(-c2ncc(CN3CCC(CO)(CCCc4ccccc4)CC3)cn2)c1 | inactive
CCc1cc(-c2nnn(CCC3COCCO3)c2CC)ccc1-c1cn(Cc2ccc3ccccc3c2)nn1 (stereo unspecified) | inactive
CCC(C(=O)OCC(=O)Nc1c(Cl)cc(Cl)cc1Cl)c1ccccc1 (stereo unspecified) | inactive
COc1cccc(CNC(=O)[C@@H]2CCCN2C(=O)[C@@H]2CCCN2C(=O)c2ccccc2)c1 | inactive
Cc1ccccc1S(=O)(=O)NC(=O)C1(C)CCN1C(=O)C1(c2ccccc2)CCCC1 (stereo unspecified) | inactive
C#CCOCCOCCOCCNc1nc(N2CCN(C(=O)[C@H](C(C)C)n3cc(CCO)nn3)CC2)nc(N2CCN(C(=O)[C@H]([C@@H](C)CC)n3cc(CCCN=C(N)N)nn3)CC2)n1 | inactive
CC1Cc2[nH][nH]c(=O)c2C(C2CC2)O1 (stereo unspecified) | inactive
O=C(N/N=C/c1ccc(Cl)cc1)c1nc2ccc([N+](=O)[O-])cc2c(=O)[nH]1 | inactive
Cc1ccc(NC(=O)N2CCC(C(=O)NCc3ccc(F)cc3)CC2)cc1 | inactive
O=C(C(=O)N1CCC(c2ccccc2)CC1)c1ccccc1 | inactive
O=C(NC(Nc1nc2ccc([N+](=O)[O-])cc2s1)(C(F)(F)F)C(F)(F)F)c1ccccc1 | 5.17 µM (active)
O=[N+]([O-])c1c(NCCO)cc(Sc2nc3ccccc3s2)c2nonc12 | 5.62 µM (active)
CN(C)c1nc(=Nc2cccc(Cl)c2)ss1 | inactive
Cc1ccccc1C(OCC(O)CN1CCCCC1CCO)c1ccccc1 (stereo unspecified) | inactive
Cc1cc2oc(=O)cc(CN(C)Cc3ccccc3)c2cc1Cl | inactive
CC(Nc1nc(C(F)(F)F)nc2ccccc12)c1cccs1 (stereo unspecified) | 20.6 µM (active)

SMILES | Potency
CC(C)CN1CCC1(C)C(=O)Nc1ccc(OC(F)F)cc1 (stereo unspecified) | inactive
COc1ccc(C(=O)OCC(=O)NCCCc2ccccc2)cc1OC | inactive
Cc1ccccc1CN1C(=O)CSCC1(C)C(=O)Nc1c(C)cccc1C (stereo unspecified) | inactive
Cc1cc(C)cc(OCC(=O)NCc2cc(C)nc3ccccc23)c1 | inactive
COc1ccccc1CNC(=O)c1cc(=O)c2ccccc2o1 | inactive
NC(=O)CSc1nnc(NC(=O)c2ccc(Br)o2)s1 | inactive
CC(C)(O)C1=C[N+](=O)CC=C1 | inactive
COc1ccccc1NC(=O)[C@H](COCc1ccccc1)NC(=O)OC(C)(C)C | inactive
Fc1cnc(N2CCOCC2)nc1NCc1ccccc1 | inactive
Cc1ccc(N/N=C2\COC(C)(C)CC2=O)cc1 | inactive
O=C1NC[C@H](CCCCN2C[C@H](Cc3ccc(O)cc3)N(CCc3ccccc3)C(=O)C2=O)N(CCc2ccccc2)C1=O | inactive
Cc1ccc(CNC(=O)Nc2nnc([C@H]3C[C@H](O)[C@@H](CO)O3)s2)cc1 | inactive
CN1C(CC(=O)Nc2ccc(Br)cc2)c2ccccc2CC1(C)C (stereo unspecified) | 18.4 µM (active)
COc1cc(CCN=Cc2ccccc2O)c([N+](=O)[O-])cc1OC | inactive
CCCOc1ccc(C(=O)C(CCC(CNCC)C(=O)c2ccc(OCCC)cc2)CNCC)cc1 (stereo unspecified) | 16.4 µM (active)
CC1CCCC(NC(=O)COC(=O)c2ccccc2C(=O)N(C)C2CCCCC2)C1C (stereo unspecified) | inactive
COc1ccccc1-n1nnnc1S(=O)(=O)Cc1ccc(Cl)cc1 | 20.6 µM (active)
Nc1c(C(=O)NCc2ccccc2)nnn1Cc1cccc(Cl)c1 | 13 µM (active)
CCCCN1C(=O)C(CC(=O)NCc2cccs2)CC(C(=O)N2CCCCCC2)=C1C (stereo unspecified) | inactive
COc1ccc(C(O)c2nc(-c3ccc(OC)nc3)cs2)cc1 (stereo unspecified) | inactive
COc1ccccc1N1CCN(C(=O)c2cc(=O)c3cc(C)cc(C)c3o2)CC1 | 0.0206 µM (active)
Brc1ccc2nc(-c3ccccc3)c(Cc3ccccc3)n2c1 | inactive
O=C(COc1cccc(Cl)c1)NCc1ccccc1 | inactive
COc1cccc(CNc2nc(C(F)(F)F)nc3ccccc23)c1 | 23.1 µM (active)
CCc1ccc(CNC(=O)C2CCN(c3nnc(C)c4c(C)n(-c5ccc(C)cc5)nc34)CC2)cc1 | 13 µM (active)
